An excerpt weighted towards active compounds, which were near 4.6% of everything screened.
NFkB transloc inh – inhibitors of IL-1B driven NFkB p65 nuclear import, primary screen, imaging, HUVEC, IL-1B stimulus, high-content imaging; HUVEC IL-1B NFkB p65 nuclear translocation imaging; hit rate 0.43% among 94,000; inhibition, % at 2 µM;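 active = inhibition above about 30% together with a positive call from visual inspection of the well image, limit read from the data; inconclusive = inhibition above a set limit but visual check negative; inactive = inhibition not above a set limit, visual check negative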;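 also: nuclear over cytoplasmic p65 intensity ratio measured by imaging; 0% = IL-1B stimulated DMSO wells and 100% = unstimulated DMSO wells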
IL1B NFkB pot – enhancers of NFkB p65 translocation in HUVEC – imaging, IL-1B stimulus, high-content imaging, primary screen. activation, % at 2 µM. HUVEC IL-1B NFkB p65 nuclear translocation imaging. hit rate 0.3% among 94,000;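 active = activation above 40%, about the mean plus 3 SD, also judged a hit on visual image review; inconclusive = activation above 40% but not a hit on visual review; inactive = activation not above 40% and no visual hit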;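 also: percent activation is computed from the nuclear over cytoplasmic p65 intensity ratio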
sEH inhibitor – soluble epoxide hydrolase inhibitors, primary screen, biochemical, human sEH | Bifunctional epoxide hydrolase 2 (Homo sapiens), P34913 | hit rate 0.34% among 91,000 | recombinant human sEH enzymatic activity assay | AID 707, 2007 | inhibition, % at 2 µM; in the data active = inhibition above about 80%
sEH activator – soluble epoxide hydrolase activators, primary screen, biochemical, human sEH | Bifunctional epoxide hydrolase 2 (Homo sapiens), P34913 | purified human sEH enzymatic activity, activator screen | activation, % at 2 µM | hit rate 0.04% among 91,000 | AID 717, 2007; in the data active = activation above about 37%
HUVEC tox IL1B – cytotoxicity in IL-1B stimulated HUVEC, primary screen, cytotoxicity control for IL-1B NFkB translocation project, imaging, Hoechst nuclear count, IL-1B stimulus; hit rate 0.41% among 94,000; HUVEC cell count loss; cell count reduction, % at 2 µM; AID 845, 2007;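 active = cell count reduction more than 3 SD above the screen-wide mean, cut at about 70% in these data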;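 also: normalized per plate to untreated control cells as the no-loss baseline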
Cav32 inh – Cav3.2 calcium influx blockers – cell-based, Fluo-4 calcium fluorescence, FDSS, MLSMR library, primary screen; Voltage-dependent T-type calcium channel subunit alpha-1H (Homo sapiens), O95180; Cav3.2-expressing cells; hits give low values; B-score at 10 µM; hit rate 4% among 100,000; AID 449739, 2010;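 active = single-dose well whose peak fluorescence ratio is a statistical outlier from its plate by either plate-standardised score or position-corrected B-score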
Target sequence (O95180 whole entry, looked up): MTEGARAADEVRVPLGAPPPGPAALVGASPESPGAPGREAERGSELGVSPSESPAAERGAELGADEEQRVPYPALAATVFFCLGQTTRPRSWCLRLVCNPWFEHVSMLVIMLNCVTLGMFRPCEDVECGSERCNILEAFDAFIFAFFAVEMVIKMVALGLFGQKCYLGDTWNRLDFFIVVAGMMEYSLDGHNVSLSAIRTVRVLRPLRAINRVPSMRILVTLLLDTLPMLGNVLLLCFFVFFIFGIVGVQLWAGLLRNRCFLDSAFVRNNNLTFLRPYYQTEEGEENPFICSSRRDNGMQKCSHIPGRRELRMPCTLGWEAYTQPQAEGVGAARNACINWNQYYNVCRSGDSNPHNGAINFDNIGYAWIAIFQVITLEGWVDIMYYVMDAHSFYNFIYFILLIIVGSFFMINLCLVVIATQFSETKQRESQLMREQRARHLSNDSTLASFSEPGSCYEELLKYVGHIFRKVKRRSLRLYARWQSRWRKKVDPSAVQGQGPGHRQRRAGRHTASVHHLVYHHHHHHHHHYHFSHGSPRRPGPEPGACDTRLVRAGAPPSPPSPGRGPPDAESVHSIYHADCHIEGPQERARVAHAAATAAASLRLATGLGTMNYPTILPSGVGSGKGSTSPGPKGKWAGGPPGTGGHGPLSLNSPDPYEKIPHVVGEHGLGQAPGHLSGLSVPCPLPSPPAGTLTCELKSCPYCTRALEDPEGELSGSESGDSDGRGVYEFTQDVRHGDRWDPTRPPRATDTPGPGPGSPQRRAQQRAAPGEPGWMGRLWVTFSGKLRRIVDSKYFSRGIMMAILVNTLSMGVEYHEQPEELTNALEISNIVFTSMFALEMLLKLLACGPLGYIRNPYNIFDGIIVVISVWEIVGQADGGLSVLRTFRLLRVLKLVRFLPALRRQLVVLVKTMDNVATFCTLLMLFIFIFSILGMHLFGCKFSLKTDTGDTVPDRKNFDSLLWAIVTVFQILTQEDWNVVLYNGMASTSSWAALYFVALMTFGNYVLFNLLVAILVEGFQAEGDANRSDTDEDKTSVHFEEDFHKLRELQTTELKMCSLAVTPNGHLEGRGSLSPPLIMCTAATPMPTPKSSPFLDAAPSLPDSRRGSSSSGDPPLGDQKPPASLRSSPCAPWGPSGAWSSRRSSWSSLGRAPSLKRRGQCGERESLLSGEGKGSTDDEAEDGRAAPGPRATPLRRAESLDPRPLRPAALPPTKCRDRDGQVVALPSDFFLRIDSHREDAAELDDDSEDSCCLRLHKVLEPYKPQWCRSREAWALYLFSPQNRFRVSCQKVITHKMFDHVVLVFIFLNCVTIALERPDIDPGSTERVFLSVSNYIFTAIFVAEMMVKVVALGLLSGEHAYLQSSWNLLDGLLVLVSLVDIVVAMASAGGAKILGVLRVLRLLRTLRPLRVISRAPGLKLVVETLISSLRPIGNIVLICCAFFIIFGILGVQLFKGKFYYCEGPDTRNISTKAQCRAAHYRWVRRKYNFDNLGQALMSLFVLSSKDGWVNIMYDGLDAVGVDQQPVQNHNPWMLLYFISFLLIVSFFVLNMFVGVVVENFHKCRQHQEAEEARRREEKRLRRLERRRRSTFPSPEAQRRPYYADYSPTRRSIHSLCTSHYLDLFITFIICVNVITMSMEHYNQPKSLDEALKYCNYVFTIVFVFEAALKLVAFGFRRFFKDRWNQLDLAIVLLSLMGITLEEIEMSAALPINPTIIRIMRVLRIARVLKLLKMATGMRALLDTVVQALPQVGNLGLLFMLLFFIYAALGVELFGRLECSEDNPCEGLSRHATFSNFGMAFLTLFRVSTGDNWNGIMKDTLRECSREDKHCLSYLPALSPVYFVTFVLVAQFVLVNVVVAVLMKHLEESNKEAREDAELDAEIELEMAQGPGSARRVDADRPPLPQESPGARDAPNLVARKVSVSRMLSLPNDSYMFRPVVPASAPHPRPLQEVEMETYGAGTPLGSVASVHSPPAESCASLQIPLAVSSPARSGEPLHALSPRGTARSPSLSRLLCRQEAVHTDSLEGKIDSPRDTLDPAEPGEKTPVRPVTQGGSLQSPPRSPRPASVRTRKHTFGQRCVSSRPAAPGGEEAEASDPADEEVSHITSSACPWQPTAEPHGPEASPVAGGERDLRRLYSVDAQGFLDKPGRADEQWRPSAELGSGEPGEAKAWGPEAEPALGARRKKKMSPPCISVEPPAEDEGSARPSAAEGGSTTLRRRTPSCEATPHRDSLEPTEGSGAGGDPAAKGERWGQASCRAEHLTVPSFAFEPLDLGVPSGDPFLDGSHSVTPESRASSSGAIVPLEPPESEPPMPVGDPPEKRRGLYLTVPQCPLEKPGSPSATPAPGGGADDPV
Numbers without * were called inactive.

For O=C(CN1C(=O)C2C3C=CC(C3)C2C1=O)Nc1nc(SCc2ccc(Cl)cc2)n[nH]1 (centres undefined) the results were NFkB transloc inh -24.4, IL1B NFkB pot 24.4, sEH inhibitor -14.7, sEH activator 12.9, HUVEC tox IL1B -73.8 and Cav32 inh -8.29*.
Screening O=C(Nc1ccccc1)N1CCN2C(=O)c3ccccc3C12c1ccccc1 (centres undefined) returned NFkB transloc inh -11.2, IL1B NFkB pot 11.2, sEH inhibitor 49.2, sEH activator -48.5, HUVEC tox IL1B -5.6 and Cav32 inh -6.87*.
For Cn1ncc(C#N)c1NC(=O)c1cc(-c2ccccc2Cl)on1 the results were NFkB transloc inh -12.8, IL1B NFkB pot 12.8, sEH inhibitor 2.4, sEH activator -0.7, HUVEC tox IL1B -26.1 and Cav32 inh 0.358.
COc1ccc2c(C(=O)CN3CCN(CCO)CC3)c[nH]c2c1 was read as NFkB transloc inh -6.1, IL1B NFkB pot 6.1, HUVEC tox IL1B -8.0 and Cav32 inh 0.0332.
For O=C(Nc1ccc2nc(-c3ccc(Br)o3)[nH]c2c1)c1ccco1 the results were NFkB transloc inh -3.5, IL1B NFkB pot 3.5, sEH inhibitor -0.7, sEH activator -2.0 and HUVEC tox IL1B -44.4.
`COC(=O)c1ccc(-n2nnnc2SCC(=O)Nc2ccccc2C(=O)OC)cc1` gave NFkB transloc inh -2.1, IL1B NFkB pot 2.1, sEH inhibitor -8.0, sEH activator 11.0 and HUVEC tox IL1B -8.1.
`Cc1cc(NC(=O)Cn2nnc3sc4c(c3c2=O)CCCC4)no1` gave NFkB transloc inh 4.2, IL1B NFkB pot -4.2, sEH inhibitor 2.8, sEH activator -2.4, HUVEC tox IL1B 15.2 and Cav32 inh 0.599.
COc1ccc(NC(=O)c2cc(OC)c(OC)c(OC)c2)cn1 was read as NFkB transloc inh 47.8*, IL1B NFkB pot -47.8, sEH inhibitor -1.0, sEH activator 0.7, HUVEC tox IL1B -35.6 and Cav32 inh 0.204.
CC(C)CN(CC(C)C)S(=O)(=O)N1CCC(C(=O)NCc2cccs2)CC1 was read as NFkB transloc inh -1.5, IL1B NFkB pot 1.5, sEH inhibitor 53.2, sEH activator -53.8, HUVEC tox IL1B 27.0 and Cav32 inh -3.73*.
Screening CCc1nnc(NC(=O)CSc2nnc(C3CCCCC3)n2-c2cccc(Cl)c2)s1 returned NFkB transloc inh -2.9, IL1B NFkB pot 2.9, sEH inhibitor 11.7, sEH activator -9.6, HUVEC tox IL1B 3.5 and Cav32 inh -4.33*.
CCOC(=O)c1ccc(NC(=O)CN2CCc3ccccc3C2)cc1 was read as NFkB transloc inh 7.6, IL1B NFkB pot -7.6, sEH inhibitor 9.8, sEH activator -5.2, HUVEC tox IL1B -18.0 and Cav32 inh -5.17*.
`COc1ccc(Cl)cc1S(=O)(=O)N1CCN(c2ccc(F)cc2)CC1` gave NFkB transloc inh -0.2, IL1B NFkB pot 0.2, sEH inhibitor 3.2, sEH activator -4.6, HUVEC tox IL1B 0.3 and Cav32 inh -3.66*.
For CCCCNc1c2c3c(cccc3n(C)c1=O)C(=O)c1ccccc1-2 the results were NFkB transloc inh -11.0, IL1B NFkB pot 11.0, sEH inhibitor 6.5, sEH activator -1.7, HUVEC tox IL1B -19.1 and Cav32 inh -5.23*.
`CCSC1=C(C#N)C(c2ccccc2Cl)C(C(=O)c2cccs2)C(O)(C(F)(F)F)N1` (centres undefined) gave NFkB transloc inh -7.8, IL1B NFkB pot 7.8, sEH inhibitor -8.0, sEH activator 4.8, HUVEC tox IL1B -6.5 and Cav32 inh -9.22*.
For O=C1CSc2ccc(C(=O)NCCC3=CCCCC3)cc2N1 the results were NFkB transloc inh 8.9, IL1B NFkB pot -8.9, sEH inhibitor 82.4*, sEH activator -82.6, HUVEC tox IL1B -16.0 and Cav32 inh -0.03.
Screening CN(C(=O)c1ccc(C(=O)N(C)C2CCCCC2)cc1)C1CCCCC1 returned NFkB transloc inh 5.5, IL1B NFkB pot -5.5, sEH inhibitor 0.3, sEH activator 2.3 and HUVEC tox IL1B 17.7.
For Cc1nn(Cc2cccc(C(=O)Nc3ccn(Cc4ccccc4F)n3)c2)c(C)c1[N+](=O)[O-] the results were NFkB transloc inh 19.1, IL1B NFkB pot -19.1, sEH inhibitor 60.3, sEH activator -59.5, HUVEC tox IL1B -21.6 and Cav32 inh -4.33*.
`CCOC(=O)CSc1nnc(Cc2ccccc2)n1-c1ccc(C)cc1` gave NFkB transloc inh -1.9, IL1B NFkB pot 1.9, sEH inhibitor -1.9, sEH activator 2.3, HUVEC tox IL1B -20.9 and Cav32 inh -2.79.
For N#C/C(=N\Nc1ccc(Cl)cc1)C(=O)c1ccccc1 the results were NFkB transloc inh -1.2, IL1B NFkB pot 1.2, sEH inhibitor -5.1, sEH activator 8.0, HUVEC tox IL1B -17.4 and Cav32 inh -5.55*.
Screening O=C(Cn1ncc(Cl)c(Cl)c1=O)c1ccc(Cl)cc1 returned NFkB transloc inh 15.7, IL1B NFkB pot -15.7, sEH inhibitor -3.3, sEH activator 4.0 and HUVEC tox IL1B -165.0.
`Clc1ccc(Cl)c(-c2ccc(/C=N/c3ncn[nH]3)o2)c1` gave NFkB transloc inh 1.5, IL1B NFkB pot -1.5, sEH inhibitor 4.3, sEH activator -5.3, HUVEC tox IL1B -13.2 and Cav32 inh 1.6.
Cc1ccc(CNC(=O)C2CC(c3cccc(F)c3)=NO2)cc1 (centres undefined) was read as Cav32 inh -1.84.
CCOc1ccc(N/N=C(/C#N)C(N)=O)cc1 was read as NFkB transloc inh -8.8, IL1B NFkB pot 8.8, sEH inhibitor 6.0, sEH activator -3.4, HUVEC tox IL1B -19.0 and Cav32 inh -0.357.
COC(=O)C1=C(C)NC2=C(C(=O)CCC2)C1c1cccs1 (centres undefined) was read as NFkB transloc inh -8.2, IL1B NFkB pot 8.2, sEH inhibitor 18.1, sEH activator -18.2, HUVEC tox IL1B -27.8 and Cav32 inh 1.08.
Screening COc1ccc(NC(=O)CSc2nnc(C3CCCCC3)n2-c2ccccc2)cc1 returned NFkB transloc inh 81.2*, IL1B NFkB pot -81.2, sEH inhibitor -4.0, sEH activator 7.8, HUVEC tox IL1B 54.7 and Cav32 inh -6.15*.
For Nc1nnc(CCOc2ccccc2Cl)s1 the results were NFkB transloc inh 61.2*, IL1B NFkB pot -61.2, sEH inhibitor 7.3, sEH activator -8.7, HUVEC tox IL1B -148.5 and Cav32 inh 0.615.
For O=C(Nc1ccc(Cn2cccn2)cc1)c1ccc(COc2cccc(Br)c2)cc1 the results were NFkB transloc inh -57.0, IL1B NFkB pot 57.0*, sEH inhibitor 67.5, sEH activator -67.0, HUVEC tox IL1B 0.6 and Cav32 inh -4.71*.
Screening O=C(NCc1ccc2c(c1)OCO2)C1CC(c2ccc(Cl)cc2)=NO1 (centres undefined) returned NFkB transloc inh 8.4, IL1B NFkB pot -8.4, sEH inhibitor 6.5, sEH activator -7.5, HUVEC tox IL1B -11.5 and Cav32 inh -5.58*.
Cc1nnc(NC(=O)CSc2nccn2C)s1 was read as NFkB transloc inh 1.4, IL1B NFkB pot -1.4, sEH inhibitor 0.5, sEH activator 2.0, HUVEC tox IL1B 19.6 and Cav32 inh -0.856.
